Among the data in PubChem BioAssay AID1508602 (The Scripps Research Institute Molecular Screening Center, 2020) are activation values, retold here.

Hit rate of the full screen: of about 650,000 compounds, about 6,800 (1%) were called active. No stated cut-off is given here; in the data, active means activation above about 4.9%; inactive means the rest. The full list was thinned out, with actives kept by preference.

Sequence of G-protein coupled receptor 151 (Homo sapiens) (Q8TDV0 whole entry, looked up): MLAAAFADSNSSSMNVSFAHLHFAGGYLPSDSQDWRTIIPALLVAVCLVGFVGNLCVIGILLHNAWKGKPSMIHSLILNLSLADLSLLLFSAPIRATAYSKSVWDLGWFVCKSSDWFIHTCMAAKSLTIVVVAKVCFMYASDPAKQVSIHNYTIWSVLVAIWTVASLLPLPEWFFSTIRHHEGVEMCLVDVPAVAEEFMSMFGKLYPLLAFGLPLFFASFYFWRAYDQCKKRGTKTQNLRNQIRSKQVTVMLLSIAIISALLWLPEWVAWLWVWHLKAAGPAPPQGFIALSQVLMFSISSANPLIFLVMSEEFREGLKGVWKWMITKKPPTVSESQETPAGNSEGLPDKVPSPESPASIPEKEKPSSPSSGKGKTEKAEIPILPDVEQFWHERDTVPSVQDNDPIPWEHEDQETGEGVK

This assay addresses G-protein coupled receptor 151 (Homo sapiens) (UniProt Q8TDV0). Kind of assay: activates the human receptor GPR151, primary screen, cell-based, PathHunter beta-arrestin, luminescence (AID 1508602).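 Further: 0% = median of compound wells and 100% = cells with positive control.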 As to conditions: PathHunter beta-arrestin GPR151 cells, at 11.2 µM, stronger effect = higher value.
Take `CC(C)N(C(=O)CN(C)S(=O)(=O)c1cc(Cl)ccc1Cl)C(C)C`: the activation was -0.725% (inactive). With `Nc1nc(NC(=O)/C=C/c2ccc(Cl)cc2)nn1-c1ccccc1` the figure was 0.321% (inactive). For the molecule `CC(=O)OCc1cn(-c2nonc2N)nn1`, the activation is 2.37% (inactive).

Consider `COc1ccc(/C=C/C(=O)NCCSc2ccccn2)cc1`, for which the activation is -0.668% (inactive). With `CCCCCCOC(=O)c1cc(C(=O)OCCCCCC)c(C)nc1C` the figure was 6.55% (active). In the case of `Cc1ccc(S(=O)(=O)N(C)C)cc1NC(=S)NCCc1ccc(O)c(O)c1`, the activation is -0.323% (inactive). With `CCn1c(NCc2ccccc2OC)nc2ccccc21`, the activation is -0.109% (inactive). Take `COc1ccc(C(=O)CCNC(C(=O)O)C(C)O)cc1` (stereo not drawn): the activation is -0.172% (inactive). For `Cc1ccc2c(CNCc3ccccc3Cl)c(C(=O)O)n(Cc3ccccc3)c2c1`, the activation is 2.57% (inactive). The figure for `COC(=O)c1cccc(-n2nnnc2SCC(=O)Nc2nc(C(C)(C)C)cs2)c1` is -0.122% (inactive). Consider `C=CSC1=C(C#N)C(c2cccc3ccccc23)CC(=O)N1` (stereo not drawn), for which the activation was 0.0614% (inactive). With `COCCNC(=O)c1cn(C[C@H]2CCCN(C(=O)c3conc3C)C2)nn1` the figure was 1.06% (inactive); with `CC(C)(C)C1(O)CC(=O)C(=O)NN1c1ccccc1` (stereo not drawn), -0.103% (inactive); with `COc1ccc(CCNc2cc(C)nc3ncnn23)cc1`, -0.69% (inactive). The figure for `CC1CCCN(CC(O)COc2ccc3c(c2)OCO3)C1` (stereo not drawn) is -0.477% (inactive). The figure for `Cn1ncc2c(Nc3cccc(S(=O)(=O)Nc4cccc(C(F)(F)F)c4)c3)ncnc21` is -0.0154% (inactive); for `O=C(Nc1ccc(NC(=O)c2cccc3c(Br)cccc23)cc1)c1ccco1` it is 34.7% (active); for `Cc1ccc(C(C)C)c(OCCNC(=O)c2cccs2)c1` it is 0.446% (inactive). Turning to `COc1ccc(-n2ccnc2SCC(=O)Nc2ccc(C)cc2)cc1`, the activation is 1.88% (inactive).

As for `CCc1nnc(NC(=O)CSc2nc(C)cc(C)n2)s1`, the activation is -1.16% (inactive). In the case of `CCOC(=O)C(C(=O)c1ccccc1)C1(O)C(=O)c2ccccc2C1=O` (stereo not drawn), the activation is 6.04% (active). For `CC(=O)NS(=O)(=O)c1ccc(NC(=O)/C=C/c2ccccc2Cl)cc1`, the activation is 0.647% (inactive). The figure for `NC(=O)C1CCN(C(=O)c2ccc(-c3ccccc3)cc2)CC1` is 5.25% (active); for `O=C(O)CC(NS(=O)(=O)Cc1ccccc1)c1ccc(F)cc1` (stereo not drawn) it is 1.1% (inactive). Take `COc1ccccc1N1CCN(CCNC(=O)c2ccc(F)cc2)CC1`: the activation is -2.55% (inactive). In the case of `O=C(CCCOc1ccc(Cl)cc1)NCc1ccco1`, the activation is -1.43% (inactive). The figure for `CN1CCN(C(=O)c2ccc(-c3nc(NCc4ccccc4)c4ncn(Cc5ccc(C(F)(F)F)cc5)c4n3)cc2)CC1` is 0.228% (inactive); for `COC(=O)[C@@H]1CC(O)CN1C(=O)C12CC3CC(CC(C3)C1)C2` (stereo partly drawn) it is 6.17% (active); for `CCN(CC)CCCNCC(=O)Nc1ncc(C)s1` it is -1.43% (inactive). The figure for `CCn1c(COc2ccccc2OC)nnc1SCC(=O)NC` is 1.05% (inactive); for `Nc1nc(NC(=O)/C=C/c2ccc(F)cc2)nn1-c1ccccc1` it is 10.7% (active); for `NC(=O)c1c(NC(=O)CN(C(=O)c2ccco2)C2CCCC2)sc2c1CCCC2` it is 3.42% (inactive). Consider `COc1ccc(CCNC(=S)NCc2cc(C)n(C)n2)cc1OC`, for which the activation is 14.1% (active).

Turning to `CCCNc1nc(Cl)nc2c1ncn2Cc1ccc(C(F)(F)F)cc1`, the activation was 0.16% (inactive). Turning to `O=C(NCC1OCCCN1S(=O)(=O)c1ccccc1)C(=O)NC1CC1` (stereo not drawn), the activation is 0.198% (inactive).

For `Cc1ccc(-n2cc(-c3ccccc3)c3c(N4CC(C)OC(C)C4)ncnc32)cc1` (stereo not drawn), the activation is 7.76% (active).

Regarding `CCc1ccc(CN2CCc3nnc(-c4ccccc4)n3CC2)o1`, the activation is -0.804% (inactive). The figure for `CS(=O)(=O)N(CC(=O)Nc1ccc(F)cc1F)c1cccc([N+](=O)[O-])c1` is -0.142% (inactive); for `FC(F)(F)c1cccc(CNc2ccnc(N3CCOCC3)n2)c1` it is 0.285% (inactive). For `CCc1ccc(CN(C)C(=O)CC2(c3ccccc3Cl)CC(=O)N(C)C2=O)cc1` (stereo not drawn), the activation is 0.519% (inactive). With `O=C(CC1C(=O)NCCN1C(=O)c1ccc([N+](=O)[O-])cc1)Nc1cccc(Cl)c1` (stereo not drawn) the figure was 7.94% (active); with `O=C(NCCOc1ccccc1)c1cnc(N2CCCC2CO)s1` (stereo not drawn), -3.77% (inactive). For the molecule `Cc1ccc(C)c(NC(=O)CN(C)S(=O)(=O)c2ccc3nc(-c4ccccc4)[nH]c3c2)c1`, the activation was -2.02% (inactive). As to `O=C(C(Cc1ccccc1)N1C(=O)C2C3CCC(C3)C2C1=O)N1CCOCC1` (stereo not drawn), the activation was 0.906% (inactive).

As to `COC(=O)c1cc(NC(=O)C2C3C=CC(C3)C2C(=O)O)cc(C(=O)OC)c1` (stereo not drawn), the activation was -0.454% (inactive). With `COc1ccc(NC(=O)CCC(=O)N/N=C/c2cc(Cl)ccc2O)cc1`, the activation is -1.64% (inactive). As for `CCc1nc2ccccc2c2nn(CC(=O)NCCc3ccc(OC)c(OC)c3)c(=O)n12`, the activation was 0.488% (inactive). The figure for `O=C(O)c1ccc(Br)c(N2C(=O)c3cc(Cl)c(Cl)cc3C2=O)c1` is 0.176% (inactive); for `Cn1c(=NC(=O)CN2C(=O)CCC2=O)sc2cc([N+](=O)[O-])ccc21` it is 1.44% (inactive).

On to `COc1cc(C(=O)Nc2c3c(nn2-c2ccc(F)cc2)CSC3)cc(OC)c1OC`, for which the activation was 1.91% (inactive). With `O=C(Nc1ccc(-c2nnc3n2CCCCC3)cc1)c1ccc(Br)o1` the figure was -0.517% (inactive). The figure for `CCCCN(C)CCCNC(=O)C1CCN(c2nc3ccc(OC)cc3s2)CC1` is -1.77% (inactive); for `COc1ccc(CNCc2cccn2-c2sc(C)c(C)c2C(=O)O)cc1` it is 0.477% (inactive).

With `Cc1cc(N2CCOCC2)ccc1/C=C1\C(=O)NC(=S)N(c2ccccc2)C1=O`, the activation is 0.368% (inactive). With `Cc1cc(C)cc(N(C(C)C(=O)Nc2ccc(Cl)cc2)S(C)(=O)=O)c1` (stereo not drawn) the figure was -1.25% (inactive); with `COc1ccc(N2CCN(C(=O)c3ccc(Cn4c(=S)[nH]c5ccc(Br)cc5c4=O)cc3)CC2)cc1`, -0.211% (inactive); with `Cc1c(CN2CCCC(N3CCC(CO)CC3)C2)c(=O)n(-c2ccccc2)n1C` (stereo not drawn), -1.54% (inactive). In the case of `CCOC(=O)C1=C(CC)OC(N)=C(C#N)C1c1ccc(C(F)(F)F)cc1` (stereo not drawn), the activation is 5.43% (active). With `COc1ccc(-c2nc(N)c3[nH]cnc3n2)cc1` the figure was -0.0768% (inactive); with `O=C(Cn1nnc(-c2ccccc2)n1)N/N=C/c1c(O)ccc2ccccc12`, 1.41% (inactive). The figure for `COc1ccc(Nc2ncc(-c3ccc(CO)cc3)n3ccnc23)cc1` is -0.0468% (inactive). With `CC(C)(C)OC(=O)N1CCC[C@H]1C(=O)c1cccnc1`, the activation is 0.241% (inactive).

Take `Cc1ccc(NC(=O)c2cccc(N(C)C)c2)cc1NC(=O)c1ccc(O)cc1`: the activation is 8.84% (active).

On to `COc1cc([N+](=O)[O-])ccc1NC(=S)N1CCN(S(C)(=O)=O)CC1`, for which the activation is 0.0846% (inactive). Take `CC1CCC(NS(=O)(=O)c2ccc3c(c2)oc(=O)n3C)CC1` (stereo not drawn): the activation is 0.208% (inactive).

With `CCCCN(C)Cc1cc(Br)ccc1OC`, the activation was 0.319% (inactive).

Consider `CSC1=C(C#N)C(c2ccc(Cl)cc2Cl)CC(=O)N1` (stereo not drawn), for which the activation was -1.96% (inactive). With `CCOC(=O)c1sc(=S)n(-c2ccc(Br)cc2)c1N` the figure was -1.26% (inactive).

As for `CSc1nc(N)nc2nc[nH]c12`, the activation is 16.2% (active).

Take `Cc1ccc(Nc2nc(-c3ccccn3)cs2)cc1C`: the activation is 11.2% (active). Take `O=C(COc1ccc(Cl)cc1)Nc1ccc(F)c(F)c1`: the activation was 0.102% (inactive).

On to `CCCc1nnc(NC(=O)C(C)Oc2ccccc2)s1` (stereo not drawn), for which the activation is 0.536% (inactive). `COCCn1nnnc1C(c1cc2c(C)cc(C)cc2[nH]c1=O)N1CCCC(C)C1` (stereo not drawn): the activation was 0.229% (inactive). With `COc1ccc(-c2noc(N3CCC(C(=O)NCCCOC(C)C)CC3)n2)cc1` the figure was 2.42% (inactive); with `COc1ccc(C(=O)c2snc(Nc3ccccc3)c2N)cc1`, 0.834% (inactive).

In the case of `OCCC1CN(Cc2cccc(F)c2)CCN1C1CCCC1` (stereo not drawn), the activation is 1% (inactive).

Turning to `CCC1(c2ccc(Cl)cc2Cl)NC(=S)N(c2ccc(C)c(C)c2)N1` (stereo not drawn), the activation was 6.17% (active). On to `COc1ccc(C(=O)NNC(=O)c2cccc(Cl)c2)cc1OC`, for which the activation is 1.28% (inactive). In the case of `Cc1c(C(=O)Oc2ccccc2)sc2ncn(Cc3ccccc3F)c(=O)c12`, the activation is 1.05% (inactive). Consider `S=C(S)NCCc1c[nH]c2ccccc12`, for which the activation is -0.43% (inactive). For the molecule `CCOc1ccc(C2C(C(=O)Nc3ccc(C)c(F)c3)c3ccccc3C(=O)N2CCN2CCOCC2)cc1` (stereo not drawn), the activation is -1.65% (inactive). Regarding `CC(=O)Oc1cccc(N2C(=O)C3C4c5ccccc5C(C)(c5ccccc54)C3C2=O)c1` (stereo not drawn), the activation is 22.7% (active). Take `CCOc1ccccc1NC(=O)CCc1nc(-c2ccc(OC)c(OC)c2)no1`: the activation is -1.02% (inactive). With `O=C(Cn1cnc2c(cnn2-c2ccc(F)cc2)c1=O)NCCc1ccccc1` the figure was 0.508% (inactive). The figure for `CCC(=O)Nc1cc(C(=O)O)ccc1C` is 5.86% (active). As to `O=C(Nc1cc([N+](=O)[O-])ccc1Cl)c1cc(Cl)ccc1Cl`, the activation is -0.475% (inactive). The figure for `COC(=O)c1ccc2c(=O)nc3c(-c4ccccc4)n[nH]n3c2c1` is -1.93% (inactive).

As for `O=C(Cc1cccc2ccccc12)Nc1ncn[nH]1`, the activation was 0.255% (inactive).

Take `O=c1cc(-c2cc3cc(Cl)ccc3oc2=O)c2ccc(O)cc2o1`: the activation was -0.104% (inactive). The figure for `Cc1cc(Nc2ccc(F)cc2)n2cnnc2n1` is 9.65% (active); for `CCCn1c(=N)c(C(=O)NCc2ccc(C)cc2)cc2c(=O)n3ccccc3nc21` it is 1.57% (inactive). The figure for `CCOC(=O)N1CCC(NC(=O)c2ccc(N3CC4CC(C3)c3cccc(=O)n3C4)c(NC(=O)c3ccc(OC)cc3)c2)CC1` (stereo not drawn) is -1.15% (inactive); for `Cc1ccc(-c2nc(CCNC(=O)c3cccs3)cs2)cc1` it is -1.14% (inactive).
